# An excerpt weighted towards active compounds, which were near 9.4% of everything screened.
# HttQ103 aggreg = mutant huntingtin aggregation inhibition; PC12 HttQ103-GFP aggregates, Acumen cytometry, 40 h; Potency, µM (titrated, usually from 46.1 µM), for inactives: at the top dose activity change, negative = inhibition, hits mostly inhibitors; 220,000 tested, 1.1% active; AID 1688; note: potency is the fitted concentration of half-maximal effect; % is set by controls: 0 for no effect and ±100 for the full control effect; nearly all actives have a fitted effect of over 60% in size
#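 Quantitative HTS on tebufenozide-induced (100 nM) PC12 cells stably expressing polyQ103 Huntingtin exon 1–GFP. Reduction of bright GFP aggregates, detected by laser scanning cytometry after lysis, identified actives across the titration.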
# HPGD block = blocks human HPGD enzyme activity. P15428. Potency, µM, inactives show at the highest dose activity change, negative = inhibition, actives largely listed as inhibitors. 150,000 tested, 4.3% active. purified HPGD, NADH fluorescence kinetic, PGE2 substrate; active = well fitted inhibition curve with a large enough effect, not every such curve was filed as active; inconclusive = small, poorly fitted or top-dose-only effect, or another doubt; inactive = no such curve, though single readings can be large or run the other way; note: potency is the fitted concentration of half-maximal effect; % is set by controls: 0 for no effect and ±100 for the full control effect
#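 NADH formation kinetics: reaction with 30 uM PGE2 and 1 mM NAD+ (final), 20 nM enzyme, Tris-HCl pH 8 with Tween 20, after 15 min compound preincubation at room temperature. Fluorescence change, last versus first of five reads.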
# IMPase inh = IMPase inhibition in cells | CHO-M1 cells, IP1 accumulation, HTRF TR-FRET ratio | inhibition (IP1 accumulation), % at 46.1 µM | 120,000 tested, under 10 active; active = well fitted curve in the direction sought with a large enough effect in the signal ratio, not every such curve was filed as active; inconclusive = small, poorly fitted or top-dose-only effect, or a change in a side signal; inactive = no such curve, though single readings can be large or run the other way; the % refers to the signal ratio;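 note: cells stimulated with carbachol in lithium chloride buffer; plate controls were DMSO basal wells for no effect and reference inhibitor wells for full effect; higher means more IMPase inhibition seen as more IP1 and lower FRET ratio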
# Target sequence (P97697 whole entry, looked up): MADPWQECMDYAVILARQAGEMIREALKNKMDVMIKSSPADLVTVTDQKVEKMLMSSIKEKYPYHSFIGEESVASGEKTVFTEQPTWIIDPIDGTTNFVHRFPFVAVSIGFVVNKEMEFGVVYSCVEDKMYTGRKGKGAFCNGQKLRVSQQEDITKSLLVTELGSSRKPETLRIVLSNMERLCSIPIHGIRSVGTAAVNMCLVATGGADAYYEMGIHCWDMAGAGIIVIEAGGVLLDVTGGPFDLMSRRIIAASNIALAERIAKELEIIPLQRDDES
#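 Measured: the HTRF emission ratio (665/620 nm) plus the 620 nm donor channel, each fitted to the Hill equation to give AC50. Cells were CHO-M1 given compounds up to 46 uM and a 30 min carbachol stimulation at 37C.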
# ALDH1A1 block = blocks purified human ALDH1A1 activity; P00352; Purified ALDH1A1, NADH fluorescence, propionaldehyde substrate; Potency, µM (titrated, usually from 75.3 µM), for inactives: at the highest dose activity, negative = inhibition, most hits filed as inhibitors; 220,000 tested, 7.3% active; AID 1030; active = well fitted inhibition curve with a large enough effect, not every such curve was filed as active; inconclusive = small, poorly fitted or top-dose-only effect, or another doubt; inactive = no such curve, though single readings can be large or run the other way;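 note: potency is the fitted concentration of half-maximal effect; plate controls were no enzyme wells and a reference inhibitor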
# Target sequence (P00352 whole entry, looked up): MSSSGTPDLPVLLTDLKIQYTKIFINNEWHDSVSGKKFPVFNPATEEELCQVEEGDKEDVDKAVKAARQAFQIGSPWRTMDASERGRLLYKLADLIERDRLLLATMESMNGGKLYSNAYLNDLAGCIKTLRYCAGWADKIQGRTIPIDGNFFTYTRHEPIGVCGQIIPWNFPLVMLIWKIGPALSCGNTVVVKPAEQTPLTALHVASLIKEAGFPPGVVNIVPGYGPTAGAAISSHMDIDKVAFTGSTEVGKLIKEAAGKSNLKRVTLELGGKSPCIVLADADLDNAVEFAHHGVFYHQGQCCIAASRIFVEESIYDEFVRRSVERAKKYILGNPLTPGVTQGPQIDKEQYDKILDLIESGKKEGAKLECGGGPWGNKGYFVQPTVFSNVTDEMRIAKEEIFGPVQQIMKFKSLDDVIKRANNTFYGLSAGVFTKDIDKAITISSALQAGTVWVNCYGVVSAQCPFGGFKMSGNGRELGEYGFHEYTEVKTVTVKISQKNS
# IMPase Li inh = membrane-permeable IMPase blocker, potentiated with lithium. Potency, µM (titrated, usually from 59.4 µM), without a hit: at the highest dose activity, negative = IMPase inhibition, hits mostly inhibitors. CHO-M1 cells, IP1 TR-FRET (IP-One), carbachol + lithium. AID 1457. 210,000 tested, 0.35% active;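 note: IP1 builds up when IMPase is blocked and the TR-FRET signal falls; potency is the fitted concentration of half-maximal effect; plate controls were basal vehicle for no effect and high inhibitor control for full effect; nearly all actives have a fitted effect of over 50% in size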
#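 Steps: plate 2000 CHO-M1 cells per well and culture 16–30 h; add compound and lithium; incubate 30 min, 37C; add d2-IP1 tracer and Eu cryptate anti-IP1 antibody in lysis buffer; read after 10 min at room temperature.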
# HTT ATP protect = cytoprotection in Huntington HTT-Q103 PC12 cell model | PC12 HTT-Q103 induced, cytoprotection, ATP luminescence, 40 h | Potency, µM (top dose mostly 56.4 µM), for the others: cytoprotection (ATP increase), usual class: activators | 230,000 tested, 0.14% active; note: potency is the fitted concentration of half-maximal effect; % of control where 0% means no effect; nearly all actives have a fitted effect of over 45% in size
#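 PC12 cells stably carrying ecdysone-inducible Htt exon 1 (Q103)–GFP were induced with 100 nM tebufenozide (final) alongside library compounds in a dose series. Cytoprotection was scored as retained ATP by ATPlite luminescence.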
# An asterisk follows results filed as active; ? = inconclusive; · = no result shown; [ ] = another dose, or the depositor's remark. Unless noted, calls come from the whole dose curve; as a rule, active = well fitted curve in the direction sought with a large enough effect; inconclusive = small, poorly fitted or top-dose-only effect, or another doubt; inactive = no such curve, though single readings can be large; an effect the other way counts as inactive or inconclusive.
SMILES,HttQ103 aggreg,HPGD block,IMPase inh,ALDH1A1 block,IMPase Li inh,HTT ATP protect
OC(c1ccccc1)C1CN(Cc2ccccc2)CCC1(O)c1ccccc1 (stereo not drawn),1.5%,-13.9%,2.2,20µM*,23.1%[38.3 µM],-22.6%
CC(C)OC(=O)c1c(N)sc2c1CCCC2,·,·,·,·,·,10.4%
COc1ccc(CNC(=O)CCCNS(=O)(=O)c2cccc3nonc23)cc1,3.16µM*,-6.1%,15.2,14.1µM*,16.3%[38.3 µM],3.55µM*
CS(=O)(=O)N1CCC2(CCCN(Cc3ccccc3)C2)CC1,·,-5.1%,·,11.6%,17.2%,21.2%
Cc1ccc(NCC(=O)c2ccc([N+](=O)[O-])cc2)cc1,-14.4%,·,·,7.94µM*,10.6%,13.2%
O=C1[C@@H]2C[C@@H]3C[C@H]1C[C@@](O)(C3)C2,-9.2%,·,·,·,·,-43.6%
COc1ccc(C(=O)N2CCC3(CCCN(c4cccc(-c5ccccc5)c4)C3)CC2)cc1,·,-23.2%,·,22.4µM*,-4.6%,-71.4%
CCOC(=O)c1cc(CC)sc1NC(=O)COc1ccccc1C,·,·,-5.9,·,·,·
Cc1ccc(NC2=C/C(=N\S(=O)(=O)c3cccs3)c3ccccc3C2=O)c(C)c1,2.24µM*,-11.7%,28.0,-15.3%,27.9%,-94.5%[10 µM]
C=CCc1cccc(/C=N/NC(=O)C(C)Nc2ccc(C)cc2)c1O (stereo not drawn),8.91µM*,-9.1%,·,-4.5%,1.3%,9.0%[10 µM]
C=CCN1c2ccccc2[C@]23C[C@@H](C(=O)OC)N(S(=O)(=O)c4cccs4)C2=NC(C(=O)OC)=C(C(=O)OC)[C@H]13,·,2.1%,·,12.4%[13.5 µM],7.1%,-23.0%[10 µM]
COCCNC(=O)C1(C)C=CCN1C(C)=O (stereo not drawn),·,-19.7%,·,2.5%,-7.8%,1.4%
Cc1ccc(C)c(Nc2ncccc2C(=O)NCc2cccs2)c1,-4.5%,25.1µM*,·,-9.5%,23.5%,-9.6%[10 µM]
CCCCCn1c(SCC#N)nc2cc(C(=O)NCC3CCCO3)ccc2c1=O (stereo not drawn),-15.1%,2.51µM*,-0.3,1.6%,1.2%[38.3 µM],-17.5%
Cc1ccc(Cn2c(SCC(=O)NCC3CCCO3)nc3c2c(=O)n(C)c(=O)n3C)cc1 (stereo not drawn),-16.7%[9.22 µM],·,·,22.4µM*,18.5%,22.8%[10 µM]
O=c1cc(N2CCNCC2)oc2c(-c3ccccc3)cccc12,·,-12.7%,·,-10.1%,21.5%,·
CCCCc1nc2ccccc2n2c(-c3ccc(OC)cc3)c3c(=O)n(C)c(=O)n(C)c3c12,·,·,6.1,·,·,·
COc1ccc(C(=O)NC(=S)Nc2cccc(Cl)c2N2CCOCC2)cc1[N+](=O)[O-],-2.5%,-7.6%,7.3,0.398µM*,-4.7%[38.3 µM],-3.0%
c1ccc(CNCCNCc2ccccc2)cc1,27.4%,·,·,·,·,12.1%
Cc1ccc(O)c(-c2cc(-c3ccccc3F)[nH]n2)c1,3.3%,4.47µM*,9.1,-2.7%,44.2%[38.3 µM],-50.6%
NS(=O)(=O)c1ccc(CNC(=S)NC2CCCCC2)cc1,3.1%[9.22 µM],·,·,·,·,-3.6%[10 µM]
Brc1ccccc1C1=Nn2c(nnc2-c2ccccc2)SC1,-31.0%,15.8µM*,3.2,?,12.3%[38.3 µM],-28.6%
CC(C)c1nnc(NC(=O)C2CCCO2)s1 (stereo not drawn),?,·,·,3.77µM*,10.7%,?
CC(C)=CCl,·,-2.2%,·,-5.4%,-15.1%,1.9%
CCc1cccc(C)c1NC(=O)CSc1nc2ccc(N3C(=O)c4ccccc4C3=O)cc2s1,21.7%,-9.8%,-7.8,4.0%,15.8µM*,-1.1%
SMILES,HttQ103 aggreg,HPGD block,IMPase inh,ALDH1A1 block,IMPase Li inh,HTT ATP protect
O=C(CSCc1ccccc1Cl)NN=C1CCCCCC1,5.7%,-17.2%,1.2[1.84 µM],22.4µM*,-5.4%[38.3 µM],-0.3%[10 µM]
O=C(c1cc(-c2ccco2)on1)N1CCc2ccccc2C1,19.7%,11.2µM*,?,7.94µM*,-9.8%[38.3 µM],-8.8%
CCCC(=O)OCCNc1cc(SCCC(=O)OC)c2nonc2c1[N+](=O)[O-],4.5%,28.2µM*,13.1,10µM*,17.2%,-5.0%[10 µM]
COc1ccc(CCN2C(=O)CC(NCCc3ccc(S(N)(=O)=O)cc3)C2=O)cc1OC (stereo not drawn),-1.1%,-2.2%,-1.0,10µM*,17.3%[38.3 µM],-12.6%
Cc1ccc(C(C)(C)C)cc1,·,-7.7%,·,11.6%,17.0%,1.8%
CC1(C)CC(=O)C2=C(C1)c1c(ccc3ccccc13)NC2c1cc([N+](=O)[O-])cc([N+](=O)[O-])c1O (stereo not drawn),6.8%[9.22 µM],·,·,11.2µM*,21.7%,-11.7%[10 µM]
CCCCCN=c1ccn(Cc2ccccc2)c2ccccc12,·,-3.0%,18.9,-7.6%,29.7%,-15.3%
Cc1onc(-c2cccc(Cl)c2Cl)c1C(=O)O/N=C(\N)c1ccc([N+](=O)[O-])o1,6.0%[9.22 µM],·,·,5.01µM*,·,9.3%[10 µM]
CCOc1ccc2c(c1)c1nnc(SCC(=O)N3CCCCC3C)nc1n2C (stereo not drawn),-7.2%,15.8µM*,0.2,12.6µM*,18.8%[38.3 µM],-20.6%
O=C(NCCC1=CCCCC1)C1CCN(C(=O)Cc2ccccc2)CC1,-11.3%[9.22 µM],·,·,5.01µM*,3.7%,-5.0%[10 µM]
CCOc1cc(-c2nc(-c3ccc(-c4ccccc4)nc3OCC)no2)cc(OCC)c1OCC,·,·,2.0,·,·,·
COc1ccc(-c2oc3ncn4nc(COc5cccc(C)c5C)nc4c3c2-c2ccc(OC)cc2)cc1,·,·,7.5,·,·,·
COC(=O)C1=C(C)Nc2nnnn2C1c1ccc(Cl)cc1Cl (stereo not drawn),-1.9%,-6.9%,1.4,8.91µM*,20.2%[38.3 µM],5.3%
COC(=O)[C@@]1(Cc2ccc(OC)cc2)[C@H]2c3cc(C(=O)N4CCCC4)n(Cc4ccc(Cl)c(C(F)(F)F)c4)c3C[C@H]2CN1C(=O)c1ccccc1,·,-9.2%,·,-4.0%,1.1%,10µM*
COC(CSc1ncnc2c1oc1nc3c(cc12)COC(C)(C)C3)OC,21.5%[9.22 µM],·,·,3.16µM*,·,-1.7%[10 µM]
CCOC(=O)c1oc2ccccc2c1CN1CCN(C(=O)c2ccccc2)CC1,16.0%,0.3%,12.8,20µM*,10.3%,-3.6%[10 µM]
Cc1ccc(C(CC(=O)NCC2(c3ccccc3)CCCC2)c2ccccc2)c(O)c1 (stereo not drawn),·,·,24.6,·,·,·
NNC(=O)c1ccc(CSc2nc3ccccc3[nH]2)cc1,19.0%,·,·,10µM*,-1.4%,-32.0%
Cc1ccc(N(CC(=O)Nc2ccccc2-c2ccccc2)S(=O)(=O)c2ccccc2)cc1,-15.6%,-21.1%,-1.6,-9.0%,4.7%[38.3 µM],-20.2%
[O-][n+]1c(CN2CCCCC2)nc2cccc3c2c1-c1ccccc1-3,·,?,·,1µM*,0.9%,-2.2%[10 µM]
CC[C@H]1C2=C3C(CC[C@H]4C(OC)OC[C@](C)([C@@H]34)N(C(=O)OC(C)(C)C)C2)C(CO)C1CO (stereo partly drawn),·,-3.1%,·,-6.4%,-12.7%,-33.4%
CN1CCN(c2nnc(-c3cccs3)c3ccccc23)CC1,7.6%,·,·,?,8.7%,-39.7%
COc1ccc(Nc2nc3ccccc3nc2NS(=O)(=O)c2cccs2)c(OC)c1,-17.2%[9.22 µM],·,·,·,·,0.2%[10 µM]
O=C(O)C[C@H](Cc1ccc2c(c1)OCO2)C(=O)O,·,-2.6%,·,8.4%[13.5 µM],-16.9%,4.1%[10 µM]

# Screening data from PubChem.
